Laboratory results taken from PubChem BioAssay AID1159580 (chemical genetic matrix, 2015).
Several values for one entry are separate records, joined by “and”; a condition that tells them apart may be missing. Identical values can stand only once. About 2,000 (36%) of roughly 5,500 compounds were called active. Not shown: some 18% with an inconclusive outcome. Rule as the data show it: active = normalized growth mostly below about 0.91 (no sharp cut-off); inconclusive = no clear call, values can overlap the other calls; inactive = mostly above about 0.92. The list shows a part of the results.

Assay: chemical genetic growth profiling, strain panel (AID 1159580);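 also: tested at 20 µM; growth read once vehicle control cultures reached saturation at 30 °C; 1 = growth at the plate median or of vehicle wells; lower values mean less growth of the strain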
Conditions: S. cerevisiae deletion strains, growth OD

Measured: normalized growth

Nc1ccncc1
inactive: locus YAL013W, strain DEP1, active compounds read low 1.02 and 1.01 | locus YAL021C, strain ccr4, active compounds read low 0.996 | locus YAL026C, strain drs2, active compounds read low 1 | locus YAL030W, strain snc1, active compounds read low 0.997 | locus YAL040C, strain CLN3, active compounds read low 0.997 | locus YBL061C, strain skt5, active compounds read low 0.99 | locus YBR009C, strain hhf1, active compounds read low 1 | locus YBR021W, strain FUR4, active compounds read low 1.02 | locus YBR023C, strain chs3, active compounds read low 0.993 | locus YBR171W, strain sec66, active compounds read low 0.979 | locus YBR229C, strain ROT2, active compounds read low 0.985 | locus YBR231C, strain swc5, active compounds read low 0.994 | locus YBR279W, strain paf1, active compounds read low 0.998 | locus YCL011C, strain gbp2, active compounds read low 0.995 | locus YCL016C, strain dcc1, active compounds read low 1 | locus YCL029C, strain bik1, active compounds read low 0.973 | locus YCL061C, strain MRC1 (second series), active compounds read low 1 | locus YCL061C, strain MRC1, active compounds read low 0.99 | locus YCL069W, strain vba3, active compounds read low 0.998 | locus YCR088W, strain abp1, active compounds read low 0.981 | locus YDL005C, strain med2, active compounds read low 0.991 | locus YDL035C, strain GPR1, active compounds read low 1.03 | locus YDL040C, strain nat1, active compounds read low 0.989 | locus YDL074C, strain BRE1, active compounds read low 1.05 | locus YDL101C, strain DUN1, active compounds read low 1.01 | locus YDL134C, strain PPH21, active compounds read low 1.02 | locus YDL185W, strain tfp1, active compounds read low 0.981 | locus YDL192W, strain arf1, active compounds read low 0.98 | locus YDR001C, strain nth1, active compounds read low 0.991 | locus YDR069C, strain doa4, active compounds read low 1 | locus YDR101C, strain arx1, active compounds read low 0.972 | locus YDR137W, strain rgp1, active compounds read low 1 | locus YDR150W, strain NUM1, active compounds read low 1.02 | locus YDR159W, strain sac3, active compounds read low 1 | locus YDR162C, strain NBP2, active compounds read low 1.01 | locus YDR195W, strain ref2 1.01 | locus YDR297W, strain sur2, active compounds read low 1 | locus YDR318W, strain mcm21, active compounds read low 0.955 | locus YDR334W, strain swr1, active compounds read low 0.997 | locus YDR335W, strain msn5, active compounds read low 0.997 | locus YDR363W, strain ESC2, active compounds read low 1.01 | locus YDR388W, active compounds read low 0.965 | locus YDR392W, strain spt3, active compounds read low 0.994 | locus YDR502C, strain sam2, active compounds read low 0.968 | locus YEL003W, strain gim4, active compounds read low 1 | locus YEL037C, strain rad23, active compounds read low 0.989 | locus YEL061C, strain CIN8 (second series), active compounds read low 0.994 | locus YEL061C, strain CIN8, active compounds read low 1.01 | locus YER002W, strain NOP16, active compounds read low 1.01 | locus YER015W, strain faa2, active compounds read low 0.995 | locus YER016W, strain bim1, active compounds read low 0.995 | locus YER110C, active compounds read low 0.973 | locus YER111C, strain swi4, active compounds read low 0.987 | locus YER155C, strain BEM2 (second series), active compounds read low 0.947 | locus YER155C, strain BEM2, active compounds read low 1.01 | locus YER167W, strain BCK2, active compounds read low 1.02 | locus YFR010W, strain ubp6, active compounds read low 0.996 | locus YGL078C, strain dbp3, active compounds read low 0.982 | locus YGL086W, strain mad1, active compounds read low 0.975 | locus YGL167C, strain pmr1, active compounds read low 0.992 | locus YGL173C, strain kem1, active compounds read low 0.99 | locus YGL227W, strain vid30, active compounds read low 0.98 | locus YGL240W, strain doc1, active compounds read low 1 | locus YGL248W, strain PDE1, active compounds read low 1.02 | locus YGL253W, strain hxk2, active compounds read low 1 | locus YGR078C, strain PAC10, active compounds read low 1.02 and 1.01 | locus YGR135W, strain pre9, active compounds read low 0.971 | locus YGR229C, strain SMI1, active compounds read low 1.01 and 1 | locus YGR252W, strain gcn5, active compounds read low 0.92 | locus YHR013C, strain ard1, active compounds read low 0.999 | locus YHR027C, strain rpn1, active compounds read low 0.998 | locus YHR030C, strain SLT2, active compounds read low 1.01 and 0.98 | locus YHR079C, strain IRE1 (second series), active compounds read low 0.965 | locus YHR079C, strain IRE1, active compounds read low 0.961 | locus YHR094C, strain hxt1, active compounds read low 0.974 | locus YHR129C, strain ARP1, active compounds read low 1.01 | locus YHR142W, strain chs7, active compounds read low 0.993 | locus YHR200W, strain rpn10, active compounds read low 0.96 | locus YIL066C, strain RNR3, active compounds read low 1.03 | locus YIL073C, strain SPO22, active compounds read low 0.993 | locus YIL125W, strain kgd1, active compounds read low 0.991 | locus YIR030C, strain dcg1, active compounds read low 0.975 | locus YJL092W, strain hpr5, active compounds read low 0.99 | locus YJL095W, strain BCK1 (second series), active compounds read low 0.991 | locus YJL095W, strain BCK1, active compounds read low 0.978 and 0.981 | locus YJL115W, strain asf1, active compounds read low 0.984 | locus YJL129C, strain trk1, active compounds read low 0.988 | locus YJL134W, strain LCB3, active compounds read low 1.01 | locus YJL154C, strain vps35, active compounds read low 0.992 | locus YJL164C, strain tpk1, active compounds read low 1.01 | locus YJL166W, strain qcr8, active compounds read low 0.989 | locus YJL168C, strain set2, active compounds read low 0.963 | locus YJL187C, strain SWE1 (second series), active compounds read low 1.03 | locus YJL187C, strain SWE1, active compounds read low 1 | locus YJR043C, strain POL32, active compounds read low 1 | locus YJR066W, strain TOR1, active compounds read low 0.917
